# Results taken from PubChem BioAssay (NCATS).
# Results filed as inconclusive are left out. Calls of active or inactive are those of the source. The call rests on the fitted dose curve; in most records, active means well fitted inhibition curve with a large enough effect; inconclusive means small, poorly fitted or top-dose-only effect; inactive means flat fitted curve, though single readings scatter.
# Target: Lysine-specific demethylase 5B (Homo sapiens) (UniProt Q9UGL1)
# Assay: Optimization screen for KDM5B Histone Demethylases FDH coupled qHTS against the LOPAC library (AID 1347166); further: 0% is about no effect
# Conditions: KDM5B demethylation, FDH-coupled NADH fluorescence (FDH is formaldehyde dehydrogenase); at 57.5 µM (top of the series)
# Procedure, shortened: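 KDM5BDeltaAP (200nM final) preincubated 10 min with compound, then 12.5uM H3K4Me3, 25uM a-ketoglutarate, ascorbate, Fe(II), NAD+ and FDH added; 50mM HEPES pH 7.5, 0.01% Tween-20. NADH fluorescence (340/450 nm) change over 30 min, room temperature.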
# Lysine-specific demethylase 5B (Homo sapiens), sequence (Q9UGL1 whole entry, looked up): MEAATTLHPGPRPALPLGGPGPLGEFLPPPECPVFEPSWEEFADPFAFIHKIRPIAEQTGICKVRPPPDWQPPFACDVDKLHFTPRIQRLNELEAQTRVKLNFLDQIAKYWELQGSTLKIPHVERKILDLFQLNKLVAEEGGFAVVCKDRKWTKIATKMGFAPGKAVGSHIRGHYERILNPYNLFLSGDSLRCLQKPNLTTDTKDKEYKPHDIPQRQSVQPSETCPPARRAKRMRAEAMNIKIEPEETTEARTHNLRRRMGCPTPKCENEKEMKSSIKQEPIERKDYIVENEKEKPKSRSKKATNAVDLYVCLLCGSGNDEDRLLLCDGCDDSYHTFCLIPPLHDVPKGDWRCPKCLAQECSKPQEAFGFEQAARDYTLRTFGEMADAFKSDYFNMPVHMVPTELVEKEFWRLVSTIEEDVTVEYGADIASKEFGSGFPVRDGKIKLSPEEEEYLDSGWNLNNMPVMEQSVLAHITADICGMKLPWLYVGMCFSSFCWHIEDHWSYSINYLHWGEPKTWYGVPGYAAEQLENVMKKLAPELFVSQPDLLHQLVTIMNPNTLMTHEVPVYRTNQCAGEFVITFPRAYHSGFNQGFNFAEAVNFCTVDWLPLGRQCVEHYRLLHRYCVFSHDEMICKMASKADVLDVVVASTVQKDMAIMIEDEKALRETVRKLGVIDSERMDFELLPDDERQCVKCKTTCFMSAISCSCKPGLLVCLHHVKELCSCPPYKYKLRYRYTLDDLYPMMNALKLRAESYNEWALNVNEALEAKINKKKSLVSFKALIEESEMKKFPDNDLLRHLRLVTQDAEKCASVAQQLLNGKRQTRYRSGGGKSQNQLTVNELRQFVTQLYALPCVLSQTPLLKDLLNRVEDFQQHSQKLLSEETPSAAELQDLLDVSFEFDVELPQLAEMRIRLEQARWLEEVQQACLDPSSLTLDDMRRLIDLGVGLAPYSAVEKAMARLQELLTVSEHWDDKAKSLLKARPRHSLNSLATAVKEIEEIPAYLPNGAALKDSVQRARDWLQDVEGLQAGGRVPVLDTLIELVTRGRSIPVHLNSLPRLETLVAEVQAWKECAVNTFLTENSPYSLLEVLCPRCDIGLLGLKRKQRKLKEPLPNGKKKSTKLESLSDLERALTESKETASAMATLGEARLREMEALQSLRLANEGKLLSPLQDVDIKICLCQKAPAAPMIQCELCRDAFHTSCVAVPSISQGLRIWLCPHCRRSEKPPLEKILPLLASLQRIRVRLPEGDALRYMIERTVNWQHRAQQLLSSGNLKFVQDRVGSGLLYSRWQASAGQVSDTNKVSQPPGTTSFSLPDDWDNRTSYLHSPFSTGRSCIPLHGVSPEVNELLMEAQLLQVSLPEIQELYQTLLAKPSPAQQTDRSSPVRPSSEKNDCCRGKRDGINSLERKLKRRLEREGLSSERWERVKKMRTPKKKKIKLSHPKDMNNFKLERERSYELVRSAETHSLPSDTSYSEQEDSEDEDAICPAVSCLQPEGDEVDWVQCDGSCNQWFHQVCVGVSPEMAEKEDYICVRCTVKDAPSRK
row,Structure (SMILES),"activity, negative = inhibition"
1,N=C(N)c1ccccc1,-3.44% (inactive)
2,COc1ccc(-c2ccc(N)[n+](CCCC(=O)O)n2)cc1,-3.69% (inactive)
3,COc1ccc2c(c1)c(CC(=O)O)c(C)n2C(=O)c1ccccc1,5.12% (inactive)
4,CCOC(=O)C12CC1/C(=N/O)c1ccccc1O2 (stereo not drawn),-9.53% (inactive)
5,NC(=O)c1ccccc1,0.361% (inactive)
6,O=c1cc(-c2ccccc2F)[nH]c2cc3c(cc12)OCO3,-604% (active)
7,CC(N)=NCCCC[C@@H](N)C(=O)O,-21.9% (inactive)
8,O=c1onc2n1-c1cc(Br)ccc1OC2,-6.75% (inactive)
9,CCCCCCC/C=C\CCCCCCCCC(=O)O,-29.9% (inactive)
10,CN(C)CCC(c1ccc(Br)cc1)c1ccccn1 (stereo not drawn),-1.47% (inactive)
11,c1ccc2c(c1)CC(N1CCN(c3cccc4c3OCCO4)CC1)C2,-5.51% (inactive)
12,Nc1ncnc2c1nc(Br)n2C1OC2COP(=O)(O)O[C@@H]2C1O (stereo partly drawn),-2.56% (inactive)
13,O=C(O)C1CCCNC1 (stereo not drawn),-0.313% (inactive)
14,NC(=O)CNCCC(c1ccccc1)c1ccccc1,2.72% (inactive)
15,O=C(O)C1CN(CCCP(=O)(O)O)CCN1 (stereo not drawn),0.457% (inactive)
16,C=CCNc1ncnc2ccc(Br)cc12,-0.201% (inactive)
17,COC(=O)C(N)Cc1ccc(Cl)cc1 (stereo not drawn),-3.16% (inactive)
18,CCCCCCCCCC(=O)NC(CN1CCOCC1)[C@H](O)c1ccccc1 (stereo partly drawn),-9.31% (inactive)
19,Cc1nc(N=Nc2ccc(C(=O)O)cc2)c(COP(=O)(O)O)c(C=O)c1O,-12.4% (inactive)

row,Structure (SMILES),"activity, negative = inhibition"
1,CC(=O)O[C@H]1CC2(C)[C@@H](C[C@@H](O)[C@H]3[C@@]4(C)CC[C@@H](O)[C@@H](C)[C@@H]4CC[C@@]32C)C1=C(CCC=C(C)C)C(=O)O (stereo partly drawn),-4.8% (inactive)
2,Cc1ccc([N+](=O)[O-])cc1S(=O)(=O)N(C)C,-0.674% (inactive)
3,COc1ccccc1N1CCN(CCCCNC(=O)c2ccc3ccccc3c2)CC1,-7.43% (inactive)
4,CCC(=O)N1CCN(C(=O)c2ccccc2)CC1,3.19% (inactive)
5,NC1(C(=O)O)CC1,-7.89% (inactive)
6,COC(=O)C(C)(N)Cc1ccc(O)cc1 (stereo not drawn),-17.5% (inactive)
7,CN1CCCC1CCOC(C)(c1ccccc1)c1ccc(Cl)cc1 (stereo not drawn),-0.721% (inactive)
8,N=C(N)c1ccc(N)cc1,-6.1% (inactive)
9,NC(N)=[N+]1CCc2ccccc2C1,2.33% (inactive)
10,N[C@@H](Cc1ccc(F)cc1)C(=O)O,-14.8% (inactive)
11,O=C(O)C1CCNCC1,-5.33% (inactive)
12,CC(N)(Cc1ccc(O)cc1)C(=O)O (stereo not drawn),1.49% (inactive)
13,CC1C(=O)N(C)C(=O)c2nc[nH]c21 (stereo not drawn),-5.54% (inactive)
14,CC(N)=O,-7.02% (inactive)
15,Nc1nc2c(nc(Br)n2C2OC3COP(=O)(O)O[C@@H]3C2O)c(=O)[nH]1 (stereo partly drawn),-2.81% (inactive)
16,O=C(O)[C@H]1NCCC[C@H]1C(=O)O,-4.16% (inactive)
17,CCCn1c(=O)c2[nH]c(-c3ccc(S(=O)(=O)O)cc3)nc2n(CCC)c1=O,2090% (inactive)
18,CC(C)[C@@H]1CC[C@@H](C)C[C@@H]1P(=O)(c1ccccc1)c1ccccc1,-4.33% (inactive)
19,Cc1nc2n(c(=O)c1CCN1CCC(c3noc4cc(F)ccc34)CC1)CCCC2O (stereo not drawn),-13.2% (inactive)
